Experimental data from PubChem BioAssay (NCATS).
Inconclusive results are not listed. Unmarked numbers belong to inactive results. The source made the active and inactive calls. Calls follow the shape of the dose curve; as a rule, active = well fitted cell-killing curve with a large enough effect; inconclusive = small, poorly fitted or top-dose-only effect, or effect the other way; inactive = flat fitted curve, though single readings scatter.

Experiment: qHTS for Inhibitors of ATXN expression: Validation of Cytotoxic Assay (AID 588349)
Details: cytotoxicity counter-screen for ATXN expression inhibitors, cell viability; series mostly up to 57.1 µM; activity change, negative = cytotoxicity: at the top concentration
Text: Spinocerebellar ataxia type 2 (SCA2) is a multisystem neurodegenerative disease caused by a dominantly-acting mutation leading to expansion of a polyQ domain in the ataxin-2 protein (ATXN2). SCA2 patients develop progressive ataxia and later lose function in other neuronal systems. Prominent parkinsonian signs develop in some patients. Similar to many neurodegenerative disorders, no symptomatic or disease-modifying treatments are known.
The primary objective of project is to identify compounds inhibiting ATXN2 expression and to test them for efficacy in SCA2 mouse models. To this end, in a collaboration between Dr. Daniel Scoles and scientists at NCGC, a cell-based assay adapted to high-throughput screening has been developed to screen the NIH Molecular Libraries Small Molecule Repository (MLSMR). Confirmed qHTS active compounds will be tested for toxicity against the human neuron-like SH-SY5Y cell line. This line is the parental cell type used to generate the transgenic line used in the primary assay, and so should provide an isogenic control to test the inherent toxicity of qHTS actives.
NIH Chemical Genomics Center [NCGC]
NIH Molecular Libraries Probe Centers Network [MLPCN]
Assay Submitter (PI): Stefan Pulst and Daniel Scoles, University of Utah
HEK293 cultured cells will be dosed with titrated compounds and incubated for 72 hr at 37 degrees C. Toxicity will be assessed using the CellTiter Glo kit (Promega), which uses intracellular ATP concentration as a viability marker.
% is scaled to controls: 0 for no effect and ±100 for the full control effect; potency is read from the fitted curve at half-maximal effect.

With `COc1ccccc1N1CCNCC1` as the molecule, how does the “activity change, negative = cytotoxicity” value read?
Its value is -24.1%.

With `CCCC(C)(COC(N)=O)COC(=O)NC(C)C` (centres undefined) as the molecule, how does the “activity change, negative = cytotoxicity” value read?
Its value is 2.95%.

For `CC[C@@H](CO)NC(=O)[C@@H]1C=C2c3cccc4[nH]cc(c34)C[C@H]2N(C)C1`, which “activity change, negative = cytotoxicity” value is on record?
The value was -7.92%.

Which “activity change, negative = cytotoxicity” value does the source give for `CC(=O)[C@H]1CC[C@H]2[C@@H]3CC[C@H]4C[C@H](O)CC[C@]4(C)[C@H]3C(=O)C[C@]12C` here?
Its value is -9.47%.

For `O=c1[nH]c2ccccc2n1C1CCN(CCCC(c2ccc(F)cc2)c2ccc(F)cc2)CC1`, which “activity change, negative = cytotoxicity” value is on record?
The value was -4.18%.

For `O=C1NCN(c2ccccc2)C12CCN(CC1COc3ccccc3O1)CC2` (centres undefined), which “activity change, negative = cytotoxicity” value is on record?
Its value is -11.7%.

For `CC(C)=CCOc1c2occc2cc2ccc(=O)oc12`, which “activity change, negative = cytotoxicity” value is on record?
The value was -8.68%.

Which “activity change, negative = cytotoxicity” value does the source give for `N#CC(C#N)=Cc1ccc(O)c(O)c1` here?
Its value is -15.7%.

For `c1ccc(C2CC2)c(OCC2=NCCN2)c1`, which “activity change, negative = cytotoxicity” value is on record?
Its value is -13.9%.

With `Cc1cccc(C)c1NC1=NCCCS1` as the molecule, how does the “activity change, negative = cytotoxicity” value read?
The value was -14.9%.

Which “activity change, negative = cytotoxicity” value does the source give for `CC(O)(CS(=O)(=O)c1ccc(F)cc1)C(=O)Nc1ccc(C#N)c(C(F)(F)F)c1` (centres undefined) here?
The value was -9.14%.

Which “activity change, negative = cytotoxicity” value does the source give for `Nc1ccncc1` here?
The value was -16%.

With `CCC1(C2=NCCN2)Cc2ccccc2O1` (centres undefined) as the molecule, how does the “activity change, negative = cytotoxicity” value read?
Its value is -6.98%.

For `NCC1(CC(=O)O)CCCCC1`, which “activity change, negative = cytotoxicity” value is on record?
The value was -5.21%.

With `Cc1cccc(C)c1NC(=O)CN1CCCC1=O` as the molecule, how does the “activity change, negative = cytotoxicity” value read?
Its value is -6.98%.

With `CC(C)NCC(O)c1ccc(O)c(O)c1` (centres undefined) as the molecule, how does the “activity change, negative = cytotoxicity” value read?
Its value is -22.8%.

Which Potency does the source give for `c1ccc2c(c1)OCC(C1=NCCN1)O2` (centres undefined) here?
The Potency was 22.4 µM (active).

Which “activity change, negative = cytotoxicity” value does the source give for `CCCN1CCC[C@@H]2Cc3nc(N)ncc3C[C@H]21` here?
Its value is 0.821%.

With `NN=C(N)N` as the molecule, how does the Potency read?
The Potency was “inactive”.

With `CNCCC(Oc1ccc(C(F)(F)F)cc1)c1ccccc1` (centres undefined) as the molecule, how does the Potency read?
The Potency was 28.2 µM (active).

For `NCC(CC(=O)O)c1ccc(Cl)cc1` (centres undefined), which “activity change, negative = cytotoxicity” value is on record?
Its value is -13.1%.

Which “activity change, negative = cytotoxicity” value does the source give for `NCC(O)c1ccc(O)cc1` (centres undefined) here?
Its value is -13.9%.

With `COc1ccc(C(CN(C)C)C2(O)CCCCC2)cc1` (centres undefined) as the molecule, how does the “activity change, negative = cytotoxicity” value read?
Its value is -17.8%.

Which “activity change, negative = cytotoxicity” value does the source give for `CNCC(O)c1ccc(O)cc1` (centres undefined) here?
The value was -5.89%.

Which “activity change, negative = cytotoxicity” value does the source give for `Cc1ncc(CNC(=O)N(CCCl)N=O)c(N)n1` here?
The value was -3.9%.

Which Potency does the source give for `Cc1cc2c(C(C)C)c(O)c(O)c(C=O)c2c(O)c1-c1c(C)cc2c(C(C)C)c(O)c(O)c(C=O)c2c1O` here?
The Potency was 10 µM (active).

Which Potency does the source give for `Fc1ccc(C(OCCN2CCN(CCCc3ccccc3)CC2)c2ccc(F)cc2)cc1` here?
Its Potency is 35.5 µM (active).

With `CC(=O)[C@H]1CC[C@H]2[C@@H]3CC[C@H]4C[C@](C)(O)CC[C@]4(C)[C@H]3CC[C@]12C` as the molecule, how does the “activity change, negative = cytotoxicity” value read?
Its value is -2.89%.

For `CCCN1CCC[C@@H]2Cc3[nH]ncc3C[C@H]21`, which Potency is on record?
Its Potency is “inactive”.
